The values below come from PubChem BioAssay.

A number with no mark means an inactive call.

This assay in a line: fission yeast growth modulation, primary screen, strain 972, OD600, 24 h, no modulator (AID 1090).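 Also: basal condition with compound alone and no growth modifier present; test concentration not given here.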 The conditions noted are these: S. pombe 972 growth, higher = more signal, called active from +8 up or from −8 down.
On to `C[C@@H]1CC[C@H]2C(=O)O[C@@H](Cc3ccccc3)CN2[C@H]1c1ccc(Br)cc1`, for which the z-score is -2.36.
Take `COc1ccc(O[C@H]2C=C[C@@H](c3ccccc3)O[C@@H]2CON=C(C)CCC(=O)OC[C@H]2O[C@H](c3ccccc3)C=C[C@@H]2Oc2ccc(OC)cc2)cc1`: the z-score was 0.91.
The result for `O=C1[C@H]2[C@H]3[C@H](O)[C@H](O)CC(=NOCc4ccccc4)[C@@H]3CC[C@H]2C(=O)N1Cc1ccc2c(c1)OCO2` reads 0.437; that for `COC(=O)CC=C[C@@H](C)[C@@H](C=NO[C@@H]1O[C@H](COC(C)=O)[C@@H](OC(C)=O)[C@H](OC(C)=O)[C@H]1OC(C)=O)OC`, 0.146.
With `COc1cccc([C@H]2Oc3ccc(OC)cc3C(=NOC[C@@H](O)[C@H]3O[C@@H]4OC(C)(C)O[C@@H]4[C@H]3O)[C@@H]2O)c1`, the z-score is -2.21.
Turning to `O=C1C[C@@H](O)[C@@H](O)[C@@H]2[C@@H]3C(=O)N(Cc4ccccc4)C(=O)[C@@H]3CC[C@@H]12`, the z-score is -0.136.
The result for `CO[C@H]1COC(=O)CC=C[C@@H](C)[C@H](OC)COC(=O)CCC[C@@H]1C` reads -0.441; that for `CCN1C(=O)[C@H]2[C@H]3[C@H](O)[C@H](O)CC(=NNC(=O)OCc4ccc(OC)cc4)[C@@H]3CC[C@H]2C1=O`, -1.45.
